According to PubChem BioAssay (NCI):
The panel holds about 79,000 compounds, 15% with a hit somewhere; the sample as a whole holds those more often. Active and inactive are the calls of the source. Rule as the data show it: active = growth inhibition above about 70%; inactive = the rest.

Columns and labels:
[1] = NCI Yeast Anticancer Drug Screen. Data for the rad50 strain (AID 155);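 also: 0% = growth of vehicle-only cultures of the same strain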; settings: S. cerevisiae rad50 strain growth inhibition, stronger effect = higher value; at 50.0 µM unless noted
Method in brief: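 Yeast carrying a defined DNA repair defect were exposed to test compounds, and growth was compared with vehicle-treated controls to give percent inhibition.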

[2] = NCI Yeast Anticancer Drug Screen. Data for the mec2-1 strain (AID 157); settings: S. cerevisiae mec2-1 strain, stronger effect = higher value; at 50.0 µM unless noted
Method in brief: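 Each compound was tested on mec2-1 yeast, a strain altered in DNA damage repair or cell cycle control. Growth inhibition is reported relative to vehicle.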

[3] = NCI Yeast Anticancer Drug Screen. Data for the sgs1 mgt1 strain (AID 161);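 also: 0% = growth of cultures given vehicle only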; settings: S. cerevisiae sgs1 mgt1 strain, stronger effect = higher value; at 50.0 µM unless noted
Method in brief: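 Read-out: growth inhibition vs vehicle controls. Cells: mutant yeast strain deficient in DNA damage repair.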

[4] = NCI Yeast Anticancer Drug Screen. Data for the cln2 rad14 strain (AID 165);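 also: 0% = growth equal to vehicle treated cultures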; settings: S. cerevisiae cln2 rad14 strain, stronger effect = higher value; at 50.0 µM unless noted
Method in brief: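 Test compounds were added to cln2 rad14 yeast cultures; inhibition of growth was then determined by comparison with vehicle treatment.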

[5] = NCI Yeast Anticancer Drug Screen. Data for the bub3 strain (AID 167); settings: S. cerevisiae bub3 mutant strain, stronger effect = higher value; at 50.0 µM unless noted
Method in brief: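 Compounds were applied to a genetically altered yeast strain carrying a cell-cycle control defect. Growth inhibition was scored against vehicle-treated controls.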

[6] = NCI Yeast Anticancer Drug Screen. Data for the mlh1 rad18 strain (AID 175); settings: S. cerevisiae mlh1 rad18 strain growth inhibition, stronger effect = higher value; at 50.0 µM unless noted
Method in brief: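 Inhibition values reflect reduced growth of mutant yeast versus vehicle-treated controls following compound exposure; the mutations affect DNA damage repair.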

Measured: growth inhibition

c1nc2c([nH]1)CCNC2c1ccc(C2NCCc3[nH]cnc32)cc1 (stereo not drawn)
inactive: [1] 1.65% | [2] -1.65% | [3] 1.3% | [4] -38.9% | [5] -14.1% | [6] -2.95%

C=C1CC[C@@H](C)[C@](C)(CCc2ccoc2)C/C=C\C=C/1C(=O)O
inactive: [1] 23.7% | [2] 30.8% | [3] 18.6% | [4] 48.1% | [5] 25.6% | [6] 61.6%

CCC(=O)C(C)=O
inactive: [1] 16.9% | [2] 3.9% | [3] 13.1% | [4] -4% | [5] 0.15% | [6] 11.7%

C=CSS/C(=C/N(C=O)Cc1cnc(C)nc1N)CCO
inactive: [1] -10.6% | [2] -33.5% | [3] -18.9% | [4] 1.85% | [5] -17.1% | [6] -10%

Cc1ccc2c(c1)C(C(=O)N[C@@H]1C(=O)N3[C@@H]1SC(C)(C)[C@@H]3C(=O)O)OCCC2 (stereo partly drawn)
inactive: [1] -5.1% | [2] -12.3% | [3] 16.2% | [4] 2.45% | [5] 0.65% | [6] -68.4%

CC1CCCCN1C(=O)Nc1ccc(Cl)cc1[N+](=O)[O-] (stereo not drawn)
inactive: [1] 9.3% | [2] 44.2% | [3] 29.6% | [4] -15.6% | [5] 64.3% | [6] 42.4%

CN(C)c1c2ccccc2c(NC=O)c2ccccc12
inactive: [1] 3.45% | [2] -14.9% | [3] 11.7% | [4] 24.6% | [5] -1.05% | [6] 9%

O=C(O)c1cscc1Cc1cccs1
inactive: [1] 0.05% | [2] -13.7% | [3] -43.6% | [4] -30.6% | [5] -76% | [6] 13.7%

O=C(CI)NCc1cn(C2CC(O)C(CO)O2)c(=O)[nH]c1=O (stereo not drawn)
inactive: [1] 4.9% | [2] 3.85% | [3] 5.85% | [4] 19.8% | [5] 1.15% | [6] 3.3%

CCOC(=O)c1c(NS(=O)(=O)c2ccc(C)cc2)sc(C)c1-c1ccccc1
inactive: [1] -21.4% | [2] -0.45% | [3] -6.2% | [4] 67.8% | [5] 6.85% | [6] -3.65%

O=c1oc(-c2ccccc2)nc2c1sc1nc(-c3ccccc3)oc(=O)c12
inactive: [1] 47.9% | [2] 30.7% | [3] 43.3% | [5] 24.6% | [6] 49.4%
active: [4] 79.8%

CN(Cc1ccccc1)C(=O)Nc1ccc(Cl)c(Cl)c1
active: [1] 95.8% | [2] 99% | [3] 99% | [4] 97.1% | [5] 97.7% | [6] 98.5%

CNC(=O)C(C)NC(=O)C(Cc1ccccc1)NC(=O)c1ccccc1 (stereo not drawn)
inactive: [1] -33% | [2] -52.7% | [3] -6.45% | [4] 15.4% | [5] 5.2% | [6] -11.7%

COc1ccc(C2=C(Cl)c3cc(OC)c(OC)cc3C2Cl)cc1 (stereo not drawn)
inactive: [1] 14.8% | [2] 22.6% | [3] 21.2% | [4] 11.8% | [5] -0.45% | [6] -41.6%

CC(=O)Nc1ccn(C2OC(CO)C(O)C2O)c(=O)n1 (stereo not drawn)
inactive: [1] -3.6% | [2] 26.9% | [3] 0.05% | [4] 31.1% | [5] -11.6% | [6] 8.3%

C=CC(=O)Nc1ccccc1
inactive: [1] 16.4% | [2] -8.05% | [3] 8.25% | [4] -8.35% | [5] -10% | [6] 5.55%

COc1ccccc1NC(=O)c1ccccc1
inactive: [1] 23.2% | [2] 11.3% | [3] 4.95% | [4] -9.25% | [5] 2.75% | [6] 16.1%

CC(C)(Nc1ccccc1)C(=O)OC(C)(C)C(=O)Nc1ccccc1
inactive: [1] -7% | [2] -25.5% | [3] -12.4% | [4] 2.05% | [5] -6.45% | [6] -7.4%

CN(C)c1ccc(-c2nc(-c3cc4c(ccc5ccccc54)oc3=O)cs2)cc1
inactive: [1] 22.1% | [2] 15.6% | [3] -7.55% | [4] 6.4% | [5] -19.8% | [6] -36%

Cc1c(C)c(C(=O)Cc2ccccc2)c(C)c(C(=O)Cc2ccccc2)c1C
inactive: [1] 19.6% | [2] -1.8% | [3] -15.3% | [4] 12.3% | [5] 5.55% | [6] 0.65%

Cc1cc(CSC(=N)N)c(CSC(=N)N)cc1C
inactive: [1] 9.75% | [2] -3.85% | [3] -2.45% | [4] -4.25% | [5] 4.65% | [6] 2.05%

Cc1ccnc(NCCCNc2nccc(C)n2)n1
inactive: [1] 22.6% | [2] -1.4% | [3] 14.1% | [4] 36.8% | [5] 5.2% | [6] 22.3%

C=C1CC(COc2ccc3c(C)c(C)c(=O)oc3c2C)(c2ccccc2)OC1=O (stereo not drawn)
inactive: [1] 8.85% | [2] -3.75% | [3] 23.9% | [4] 4.85% | [5] 6.7% | [6] 21.4%

COc1c2c(cc3c1C(CCCc1ccccc1)N(C)CC3)OCO2 (stereo not drawn)
inactive: [1] 22.4% | [2] 7.6% | [3] 30.7% | [4] 11.5% | [5] 9.75% | [6] 28.6%

O=C1c2cc(Cc3ccccc3)c(=O)c(Cc3ccccc3)cc2C(=O)c2cc(Cc3ccccc3)c(=O)c(Cc3ccccc3)cc21
inactive: [1] 23% | [2] -11.3% | [3] -11.3% | [4] -26% | [5] -6.35% | [6] 20.3%

CS(=O)(=O)OCCN(CCOS(C)(=O)=O)c1ccc([N+](=O)[O-])cc1[N+](=O)[O-]
inactive: [1] 22.6% | [2] -5.8% | [3] -0.2% | [4] 24.8% | [5] -3.95% | [6] 13.6%

Cn1c2ccc(Cl)cc2c2ccc3c(c21)C(=O)C=CC3=O
inactive: [1] -21.9% | [2] -33% | [3] -18.3% | [4] 14.2% | [5] -25.2% | [6] -8.05%

c1ccc2c(c1)ccc1c[n+]3ccccc3cc12
inactive: [1] 26.6% | [2] 23.1% | [3] 22.2% | [4] 44.5% | [5] 9.25% | [6] 61.9%

Cc1ccc(OC/C=C/CSc2ccc(Br)cc2)cc1
inactive: [1] 4.95% | [2] 4.75% | [3] 2.4% | [4] -2.4% | [5] -19.9% | [6] -24.9%

CS(=O)(=O)OCC1OC(n2ncc(=O)[nH]c2=O)C(O)C1O (stereo not drawn)
inactive: [1] 6.9% | [2] 13.7% | [3] -7.1% | [4] -2.45% | [5] 2.95% | [6] 11%

c1ccc(CNc2nnnc3ccccc23)cc1
inactive: [1] -2.75% | [2] -1.45% | [3] -2.4% | [4] -30.8% | [5] -14.5% | [6] 2.2%

CC(C)C(C=O)C(O)(C(F)(F)F)C(F)(F)F (stereo not drawn)
inactive: [1] 2.3% | [2] -2.8% | [3] -30.6% | [4] 13.3% | [5] 22.3% | [6] 0.5%

NC(=S)/N=C/c1c(O)c2ccccc2oc1=O
inactive: [1] -15.8% | [2] 3.95% | [3] -37.5% | [4] 3.5% | [5] -12.7% | [6] -35%

Cc1cccc(NC(=O)N(C(C)C)C(C)C)c1
inactive: [1] -16.4% | [2] -38.2% | [3] -3.55% | [4] 2.8% | [5] 5.8% | [6] -27.6%

CCc1c(C)[nH]c2ccc([N+](=O)[O-])cc12
inactive: [1] 18.2% | [2] 3.25% | [3] 6.7% | [4] 19.9% | [5] 23.2% | [6] 26.4%

O=C(O)C1CC(=O)N(Cc2ccccc2)C1 (stereo not drawn)
inactive: [1] 32.8% | [2] 33.3% | [3] 34.6% | [4] 6.45% | [5] 26.7% | [6] 34%

Cc1ccc(/C=C2\NC(=S)NC2=O)cc1
inactive: [1] -0.15% | [2] -18.9% | [3] -1.9% | [4] -21.4% | [5] -23.4% | [6] -41.4%

COc1ccccc1/C=C\C#N
inactive: [1] -9.2% | [2] -6.1% | [3] -6.45% | [4] -28% | [5] -29.2% | [6] -13.4%
